From PubChem BioAssay AID1159580 (chemical genetic matrix, 2015)
Values joined by “and” are separate entries in the source; they are usually repeats but may differ in a detail not shown here. Identical values can stand only once. Out of some 5,500 compounds screened, about 2,000 (36%) were called active. Not shown: some 18% with an inconclusive outcome. No stated cut-off is given here; in the data, active means normalized growth mostly below about 0.91 (no sharp cut-off); inconclusive means no clear call, values can overlap the other calls; inactive means mostly above about 0.92. This is one part of the list.

Assay: chemical genetic growth profiling, strain panel (AID 1159580);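 further: tested at 20 µM; growth read once vehicle control cultures reached saturation at 30 °C; 1 = growth at the plate median or of vehicle wells; lower values mean less growth of the strain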
Conditions: S. cerevisiae deletion strains, growth OD

Measured: normalized growth

CCOC(=O)CCC(=O)O[C@H]1[C@H](O[C@@H]2[C@@H](C)[C@H](O[C@H]3C[C@@](C)(OC)[C@@H](O)[C@H](C)O3)[C@@H](C)C(=O)O[C@H](CC)[C@@](C)(O)[C@H](O)[C@@H](C)C(=O)[C@H](C)C[C@@]2(C)O)O[C@H](C)C[C@@H]1N(C)C
inactive: locus YAL021C, strain ccr4, hits give low values 1.01 | locus YAL026C, strain drs2, hits give low values 1.02 | locus YAL030W, strain snc1, hits give low values 0.99 | locus YBL061C, strain skt5, hits give low values 0.994 | locus YBR009C, strain hhf1, hits give low values 0.993 | locus YBR021W, strain FUR4, hits give low values 0.997 | locus YBR023C, strain chs3, hits give low values 0.999 | locus YBR171W, strain sec66, hits give low values 1.01 | locus YBR229C, strain ROT2, hits give low values 0.949 | locus YBR231C, strain swc5, hits give low values 0.971 | locus YBR279W, strain paf1, hits give low values 1.01 | locus YCL011C, strain gbp2, hits give low values 1.01 | locus YCL016C, strain dcc1, hits give low values 0.992 | locus YCL029C, strain bik1, hits give low values 0.99 | locus YCL069W, strain vba3, hits give low values 1 | locus YCR088W, strain abp1, hits give low values 1.01 | locus YDL005C, strain med2, hits give low values 0.994 | locus YDL035C, strain GPR1, hits give low values 0.945 | locus YDL040C, strain nat1, hits give low values 0.995 | locus YDL074C, strain BRE1, hits give low values 0.962 | locus YDL101C, strain DUN1, hits give low values 0.977 | locus YDL134C, strain PPH21, hits give low values 0.963 | locus YDL185W, strain tfp1, hits give low values 0.971 | locus YDL192W, strain arf1, hits give low values 0.985 | locus YDR001C, strain nth1, hits give low values 1.01 | locus YDR069C, strain doa4, hits give low values 0.983 | locus YDR101C, strain arx1, hits give low values 0.953 | locus YDR137W, strain rgp1, hits give low values 1.01 | locus YDR150W, strain NUM1, hits give low values 0.988 | locus YDR159W, strain sac3, hits give low values 0.979 | locus YDR162C, strain NBP2, hits give low values 0.955 | locus YDR195W, strain ref2 0.956 | locus YDR297W, strain sur2, hits give low values 1 | locus YDR318W, strain mcm21, hits give low values 0.996 | locus YDR334W, strain swr1, hits give low values 1 | locus YDR335W, strain msn5, hits give low values 0.993 | locus YDR388W, hits give low values 0.984 | locus YDR392W, strain spt3, hits give low values 1.03 | locus YDR502C, strain sam2, hits give low values 0.991 | locus YEL003W, strain gim4, hits give low values 1.01 | locus YEL037C, strain rad23, hits give low values 1.01 | locus YEL061C, strain CIN8 (second series), hits give low values 1.02 | locus YEL061C, strain CIN8, hits give low values 0.989 | locus YER015W, strain faa2, hits give low values 0.986 | locus YER016W, strain bim1, hits give low values 1.01 | locus YER110C, hits give low values 0.99 | locus YER111C, strain swi4, hits give low values 0.996 | locus YER155C, strain BEM2 (second series), hits give low values 0.985 | locus YER155C, strain BEM2, hits give low values 0.999 | locus YER167W, strain BCK2, hits give low values 0.999 | locus YFR010W, strain ubp6, hits give low values 1.03 | locus YGL078C, strain dbp3, hits give low values 0.994 | locus YGL086W, strain mad1, hits give low values 0.972 | locus YGL167C, strain pmr1, hits give low values 1 | locus YGL173C, strain kem1, hits give low values 1 | locus YGL227W, strain vid30, hits give low values 1.01 | locus YGL240W, strain doc1, hits give low values 0.975 | locus YGL248W, strain PDE1, hits give low values 0.986 | locus YGL253W, strain hxk2, hits give low values 1.01 | locus YGR135W, strain pre9, hits give low values 1.05 | locus YGR252W, strain gcn5, hits give low values 1.07 | locus YHR013C, strain ard1, hits give low values 0.997 | locus YHR027C, strain rpn1, hits give low values 1.02 | locus YHR030C, strain SLT2, hits give low values 0.995 and 1.03 | locus YHR079C, strain IRE1 (second series), hits give low values 0.962 | locus YHR079C, strain IRE1, hits give low values 1.04 | locus YHR094C, strain hxt1, hits give low values 0.985 | locus YHR129C, strain ARP1, hits give low values 0.986 | locus YHR142W, strain chs7, hits give low values 1.03 | locus YHR200W, strain rpn10, hits give low values 0.98 | locus YIL066C, strain RNR3, hits give low values 0.974 | locus YIL073C, strain SPO22, hits give low values 1 | locus YIL125W, strain kgd1, hits give low values 0.985 | locus YIR030C, strain dcg1, hits give low values 0.997 | locus YJL092W, strain hpr5, hits give low values 1.01 | locus YJL095W, strain BCK1 (second series), hits give low values 0.99 | locus YJL095W, strain BCK1, hits give low values 0.99 and 1.02 | locus YJL115W, strain asf1, hits give low values 1 | locus YJL129C, strain trk1, hits give low values 1 | locus YJL134W, strain LCB3, hits give low values 0.993 | locus YJL154C, strain vps35, hits give low values 1.01 | locus YJL164C, strain tpk1, hits give low values 0.999 | locus YJL166W, strain qcr8, hits give low values 0.993 | locus YJL168C, strain set2, hits give low values 0.985 | locus YJL187C, strain SWE1 (second series), hits give low values 0.991 | locus YJR043C, strain POL32, hits give low values 0.963 | locus YJR066W, strain TOR1, hits give low values 0.89 | locus YJR075W, strain HOC1, hits give low values 0.983 | locus YKL009W, strain mrt4, hits give low values 0.971 | locus YKL068W, hits give low values 0.987 | locus YKL085W, strain MDH1 (second series), hits give low values 0.995 | locus YKL085W, strain MDH1, hits give low values 0.995 | locus YKL160W, strain elf1, hits give low values 1 | locus YKR001C, strain vps1, hits give low values 0.981 | locus YKR026C, strain gcn3, hits give low values 1.01 | locus YKR091W, strain srl3, hits give low values 1 | locus YLL001W, strain dnm1, hits give low values 1 | locus YLL026W, hits give low values 0.991 | locus YLL041C, strain sdh2, hits give low values 1 | locus YLR027C, strain aat2, hits give low values 0.986 | locus YLR039C, strain RIC1, hits give low values 0.932 | locus YLR058C, strain SHM2, hits give low values 0.975 | locus YLR102C, strain apc9, hits give low values 0.986 | locus YLR113W, strain HOG1, hits give low values 1.11 | locus YLR221C, strain rsa3, hits give low values 1 | locus YLR258W, strain gsy2, hits give low values 0.983 | locus YLR262C, strain YPT6 (second series), hits give low values 1.04 | locus YLR262C, strain YPT6, hits give low values 0.885 | locus YLR268W, strain sec22, hits give low values 0.97 | locus YLR320W, strain mms22, hits give low values 0.996 | locus YLR330W, strain CHS5, hits give low values 0.985 | locus YLR342W, strain FKS1 (second series), hits give low values 0.985 | locus YLR342W, strain FKS1, hits give low values 0.985 | locus YLR357W, strain rsc2, hits give low values 0.982 | locus YLR370C, strain arc18, hits give low values 1.02 | locus YLR371W, strain rom2, hits give low values 0.992 | locus YLR384C, strain iki3, hits give low values 0.981 | locus YLR418C, strain cdc73, hits give low values 1.01 | locus YML016C, strain PPZ1, hits give low values 0.987 | locus YML032C, strain rad52, hits give low values 0.982 | locus YML120C, strain ndi1, hits give low values 0.995 | locus YML124C, strain tub3, hits give low values 0.988 | locus YMR058W, strain fet3, hits give low values 1.01 | locus YMR078C, strain ctf18, hits give low values 0.983 | locus YMR125W, strain sto1, hits give low values 1.01 | locus YMR129W, hits give low values 0.993 | locus YMR205C, strain PFK2, hits give low values 0.99 | locus YMR223W, strain ubp8, hits give low values 1.03 | locus YMR231W, strain pep5, hits give low values 0.998 | locus YMR263W, strain SAP30, hits give low values 0.984 | locus YMR307W, strain GAS1, hits give low values 0.97 | locus YNL067W, strain RPL9B, hits give low values 0.992 | locus YNL071W, strain lat1, hits give low values 0.996 | locus YNL153C, strain GIM3, hits give low values 0.983 | locus YNL183C, strain NPR1, hits give low values 0.981 | locus YNL209W, strain ssb2, hits give low values 0.991 | locus YNL233W, strain BNI4, hits give low values 0.988 | locus YNL248C, strain rpa49, hits give low values 1.04 | locus YNL250W, strain rad50, hits give low values 0.99 | locus YNL271C, strain bni1, hits give low values 0.997 | locus YNL298W, strain CLA4, hits give low values 0.99 | locus YNL307C, strain MCK1, hits give low values 0.989 | locus YNL322C, strain KRE1 (second series), hits give low values 0.988 | locus YNL322C, strain KRE1, hits give low values 0.995 | locus YNR049C, strain mso1, hits give low values 0.988 | locus YNR052C, strain pop2, hits give low values 1 | locus YOL012C, strain htz1 0.719 | locus YOL147C, strain pex11, hits give low values 0.995 | locus YOR001W, strain rrp6, hits give low values 1 | locus YOR061W, strain CKA2, hits give low values 0.966 | locus YOR069W, strain VPS5, hits give low values 0.991 | locus YOR070C, strain gyp1, hits give low values 0.991 | locus YOR080W, strain dia2, hits give low values 0.978 | locus YOR083W, strain WHI5, hits give low values 1.02 | locus YOR106W, strain vam3, hits give low values 0.989 | locus YOR136W, strain idh2, hits give low values 0.982 | locus YOR144C, strain elg1, hits give low values 0.987 | locus YOR184W, strain ser1, hits give low values 0.98 | locus YOR231W, strain MKK1, hits give low values 1.07 | locus YOR265W, strain rbl2, hits give low values 0.984 | locus YOR270C, strain vph1, hits give low values 1.03 | locus YOR290C, strain snf2, hits give low values 1.03 | locus YOR316C, strain cot1, hits give low values 0.975 | locus YPL051W, strain arl3, hits give low values 0.988 | locus YPL078C, strain atp4, hits give low values 0.991 | locus YPL106C, strain sse1, hits give low values 0.986 | locus YPL240C, strain hsp82, hits give low values 1.01 | locus YPL241C, strain CIN2, hits give low values 0.979 | locus YPL256C, strain CLN2, hits give low values 1.05 | locus YPR119W, strain clb2, hits give low values 0.988 | locus YPR141C, strain kar3, hits give low values 0.987 | locus YPR163C, strain tif3, hits give low values 0.989 | locus YPR167C, strain met16, hits give low values 0.991 | strain wtn01, hits give low values 0.99
